Measurements from PubChem BioAssay (NCI).
This is part of a sample that, as a whole, favours compounds with a hit. Of some 79,000 tested, about 15% had one in any assay. Active and inactive are the calls of the source. No stated cut-off is given here; in the data, active means growth inhibition above about 70%; inactive means the rest.

Columns and labels:
[1] = NCI Yeast Anticancer Drug Screen. Data for the rad52 strain (AID 147);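 further: 0% = growth of vehicle-treated control cultures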; details: S. cerevisiae rad52 mutant growth inhibition, hits give high values
Outline: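 Growth of repair-deficient yeast cells was compared between compound-treated and vehicle-treated cultures to give percent inhibition.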

[2] = NCI Yeast Anticancer Drug Screen. Data for the wt1 strain (AID 149);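 further: 0% = growth of vehicle-treated wt1 cultures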; details: S. cerevisiae wt1 strain (SPY 50644) growth inhibition, hits give high values
Outline: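 Growth inhibition read against vehicle controls after compound exposure of the wt1 yeast strain.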

[3] = NCI Yeast Anticancer Drug Screen. Data for the rad50EPP+ strain (AID 151);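 further: 0% = growth of vehicle-treated control cultures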; details: S. cerevisiae rad50 mutant strain, hits give high values
Outline: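 Measured: growth inhibition of rad50EPP+ yeast. Reference: vehicle-treated controls. Screen uses strains with defined genetic alterations in DNA damage repair or cell cycle control.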

[4] = NCI Yeast Anticancer Drug Screen. Data for the rad50 strain (AID 155);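 further: 0% = growth of vehicle-only cultures of the same strain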; details: S. cerevisiae rad50 strain growth inhibition, hits give high values
Outline: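 Readout: growth inhibition relative to vehicle-treated cultures. Compound exposure was carried out in a genetically defined yeast strain deficient in DNA damage repair.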

[5] = NCI Yeast Anticancer Drug Screen. Data for the mec2-1 strain (AID 157); details: S. cerevisiae mec2-1 strain, hits give high values
Outline: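 Compounds were applied to mec2-1 yeast cells. Their growth was then compared with that of vehicle-treated cultures to give growth inhibition.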

[6] = NCI Yeast Anticancer Drug Screen. Data for the rad14 strain (AID 159);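 further: 0% = growth of vehicle-treated control cultures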; details: S. cerevisiae rad14 strain growth inhibition, hits give high values
Outline: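 Growth inhibition vs vehicle controls; genetically altered yeast strain (DNA damage repair defect) treated with test compounds.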

[7] = NCI Yeast Anticancer Drug Screen. Data for the sgs1 mgt1 strain (AID 161);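 further: 0% = growth of cultures given vehicle only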; details: S. cerevisiae sgs1 mgt1 strain, hits give high values
Outline: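 Compounds are added to genetically altered yeast, and growth is compared with cultures given vehicle alone to give percent inhibition.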

[8] = NCI Yeast Anticancer Drug Screen. Data for the CLN2oe strain (AID 163);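 further: 0% = growth of vehicle-only control cultures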; details: S. cerevisiae CLN2oe strain, hits give high values
Outline: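 Cells of an engineered yeast line with disturbed cell-cycle regulation are treated with compound. Inhibition of growth is then calculated relative to the vehicle-treated reference.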

[9] = NCI Yeast Anticancer Drug Screen. Data for the cln2 rad14 strain (AID 165);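 further: 0% = growth equal to vehicle treated cultures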; details: S. cerevisiae cln2 rad14 strain, hits give high values
Outline: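 Strain: cln2 rad14 yeast, altered in cell cycle control and DNA damage repair. Read-out: growth inhibition vs vehicle.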

[10] = NCI Yeast Anticancer Drug Screen. Data for the bub3 strain (AID 167); details: S. cerevisiae bub3 mutant strain, hits give high values
Outline: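 Readout: yeast growth inhibition, expressed relative to vehicle-only wells. The test organism is a mutant strain from a panel with lesions in DNA repair or checkpoint genes.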

[11] = NCI Yeast Anticancer Drug Screen. Data for the wt2 strain (AID 169);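 further: 0% = growth of vehicle-treated yeast cultures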; details: S. cerevisiae wt2 strain growth inhibition, hits give high values
Outline: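 Growth of compound-treated yeast is measured and expressed as inhibition relative to vehicle-only controls.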

[12] = NCI Yeast Anticancer Drug Screen. Data for the mlh1 strain (AID 171);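 further: 0% = growth of vehicle-treated control cultures of the same strain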; details: S. cerevisiae mlh1 strain growth inhibition, hits give high values
Outline: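 Test agents were incubated with yeast bearing a defined DNA damage repair or cell cycle control alteration; values are growth inhibition normalised to vehicle-treated cultures.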

[13] = NCI Yeast Anticancer Drug Screen. Data for the sgs1 strain (AID 173);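 further: 0% = growth of vehicle-only control cultures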; details: S. cerevisiae sgs1 mutant, hits give high values
Outline: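 Strain with an altered DNA repair or cell cycle pathway exposed to compound. Growth then measured. Value = inhibition versus vehicle control.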

[14] = NCI Yeast Anticancer Drug Screen. Data for the mlh1 rad18 strain (AID 175); details: S. cerevisiae mlh1 rad18 strain growth inhibition, hits give high values
Outline: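 A repair-deficient yeast strain is exposed to test compound, and growth is scored relative to vehicle-treated controls.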

[15] = NCI Yeast Anticancer Drug Screen. Data for the rad18 strain (AID 177); details: S. cerevisiae rad18 mutant growth inhibition, hits give high values
Outline: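 DNA-repair-defective yeast; compound treatment; growth inhibition scored against vehicle.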

[16] = at 5.0 µM (retest, dose inferred, filed as 0.5)
[17] = at 50.0 µM (retest, dose inferred, filed as 5.0)

Measured: growth inhibition

CN=C(N)N/N=C(\C)c1ccc2oc3ccc(/C(C)=N/NC(N)=NC)cc3c2c1
active: [1]; at 11.0 µM 88% | [1]; at 33.0 µM 98% | [1]; at 100.0 µM 98% | [2]; at 33.0 µM 98% | [2]; at 100.0 µM 98% | [3]; at 11.0 µM 70% | [3]; at 33.0 µM 96% | [3]; at 100.0 µM 98% | [4]; [16] 81% | [4]; at 11.0 µM 92% | [4]; at 33.0 µM 98% | [4]; [17] 98% | [4]; at 50.0 µM 90% | [4]; at 100.0 µM 98% | [5]; at 33.0 µM 98% | [5]; [17] 99% | [5]; at 50.0 µM 93.6% | [5]; at 100.0 µM 98% | [6]; at 33.0 µM 98% | [6]; at 100.0 µM 98% | [7]; [17] 99% | [7]; at 50.0 µM 90.4% | [8]; at 33.0 µM 97% | [8]; at 100.0 µM 98% | [9]; [17] 98% | [9]; at 50.0 µM 91.8% | [10]; at 33.0 µM 97% | [10]; [17] 99% | [10]; at 50.0 µM 89.2% | [10]; at 100.0 µM 98% | [11]; at 11.0 µM 95% | [11]; at 33.0 µM 98% | [11]; at 100.0 µM 98% | [12]; at 33.0 µM 98% | [12]; at 100.0 µM 98% | [13]; at 33.0 µM 98% | [13]; at 100.0 µM 98% | [14]; [17] 98% | [14]; at 50.0 µM 87.5% | [15]; at 11.0 µM 70% | [15]; at 33.0 µM 98% | [15]; at 100.0 µM 98%
inactive: [1]; at 1.2 µM 11% | [1]; at 3.7 µM 28% | [2]; at 1.2 µM -8% | [2]; at 3.7 µM -21% | [2]; at 11.0 µM 11% | [3]; at 1.2 µM -17% | [3]; at 3.7 µM 23% | [4]; at 1.2 µM 34% | [4]; at 3.7 µM 64% | [5]; at 1.2 µM -11% | [5]; at 3.7 µM -9% | [5]; [16] 15% | [5]; at 11.0 µM 15% | [6]; at 1.2 µM 4% | [6]; at 3.7 µM -18% | [6]; at 11.0 µM 43% | [7]; [16] 56% | [8]; at 1.2 µM -66% | [8]; at 3.7 µM -74% | [8]; at 11.0 µM 20% | [9]; [16] 13% | [10]; at 1.2 µM -14% | [10]; at 3.7 µM -24% | [10]; [16] 37% | [10]; at 11.0 µM 2% | [11]; at 1.2 µM -4% | [11]; at 3.7 µM 2% | [12]; at 1.2 µM -23% | [12]; at 3.7 µM -24% | [12]; at 11.0 µM 35% | [13]; at 1.2 µM -21% | [13]; at 3.7 µM -14% | [13]; at 11.0 µM 37% | [14]; [16] 54% | [15]; at 1.2 µM -13% | [15]; at 3.7 µM -13%

Nc1cc(F)cc2c1-c1ccc(F)cc1C2
inactive: [1]; at 1.2 µM -1% | [1]; at 3.7 µM -1% | [1]; at 11.0 µM 3% | [1]; at 33.0 µM 30% | [2]; at 1.2 µM -3% | [2]; at 3.7 µM -4% | [2]; at 11.0 µM -4% | [2]; at 33.0 µM 10% | [3]; at 1.2 µM 3% | [3]; at 3.7 µM 10% | [3]; at 11.0 µM 25% | [4]; at 1.2 µM 6% | [4]; at 3.7 µM -41% | [4]; [16] 1% | [4]; at 11.0 µM 33% | [4]; at 33.0 µM 47% | [4]; [17] 60% | [5]; at 1.2 µM -1% | [5]; at 3.7 µM 1% | [5]; [16] 2% | [5]; at 11.0 µM 2% | [5]; at 33.0 µM 23% | [5]; [17] 18%
active: [1]; at 100.0 µM 92% | [2]; at 100.0 µM 90% | [3]; at 33.0 µM 90% | [3]; at 100.0 µM 95% | [4]; at 50.0 µM 87% | [4]; at 100.0 µM 92% | [5]; at 50.0 µM 74.6%
